Assay results reported in PubChem BioAssay.
Calls of active or inactive are those of the source.

Assays:
[1] = small molecules captured by biotinylated probe aFSTL3 – biochemical, small-molecule microarray, fluorescence 635/667, stem cell growth factor project, primary screen (AID 1064); settings: higher = more signal;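 note: measures binding of the biotinylated anti-FSTL3 antibody to printed compounds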
[2] = binders from COS7 lysate, DM2A8 probe, primary screen, torsin A project, cell lysate, small-molecule microarray, fluorescence 635/667 (AID 1065); settings: higher = more signal, COS7 lysate expressing mutant human TOR1A
[3] = small molecules captured by biotinylated probe aFGF2 – biochemical, small-molecule microarray, fluorescence 635/667, stem cell growth factor project, primary screen (AID 1067); settings: higher = more signal;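 note: measures binding of biotinylated aFGF2 protein to printed compounds on slides; z-score merges feature fluorescence and signal-to-noise across triplicate slides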
[4] = small molecules captured by biotinylated probe aFGF10 – biochemical, small-molecule microarray, fluorescence 635/667, stem cell growth factor project, primary screen (AID 1071); settings: higher = more signal;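 note: score merges 667 nm spot intensity and signal to noise from triplicate slides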
[5] = molecular target: Neurogenic locus notch homolog protein 2 (Homo sapiens) (UniProt Q04721); assay: small molecules binding Notch2 protein – biochemical, small-molecule microarray, 635 nm fluorescence, stem cell growth factors, primary screen (AID 1073); settings: higher = more signal
[6] = molecular target: Pro-neuregulin-1, membrane-bound isoform (Homo sapiens) (UniProt Q02297); assay: small molecules binding neuregulin-1 protein – biochemical, small-molecule microarray, fluorescence 635/667, psychiatric disease protein project, primary screen (AID 1075); settings: NRG1 binding, 635 nm fluorescence, higher = more signal;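 note: score combines 667 nm spot fluorescence with signal to noise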
[7] = system: Neuregulin-1 EGF-like domain; assay: small molecules binding NRG1 EGF domain – biochemical, small-molecule microarray, 635 nm fluorescence, primary screen (AID 1081); settings: higher = more signal;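 note: binding of the protein to compounds printed on small-molecule microarray slides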
[8] = FRG1 expression reporter modulators in myotubes – cell-based, C2C12 myotubes, firefly/Renilla luciferase, luminescence, FRG1 inhibition for FSHD, primary screen (AID 1084); settings: FRG1 promoter luciferase, higher = more signal, called active from +8 up or from −8 down
[9] = small molecules captured by biotinylated probe aFST – biochemical, small-molecule microarray, fluorescence 635/667, stem cell growth factor project, primary screen (AID 1086); settings: higher = more signal;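 note: score merges 667 nm fluorescence with signal-to-noise of each printed compound spot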
[10] = binders of probe aHhip on microarray, primary screen, stem cell growth factor project, biochemical, small-molecule microarray, fluorescence 635/667 (AID 1087); settings: higher = more signal;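 note: score merges spot fluorescence at 667nm with spot signal to noise ratio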

Chain of Pro-neuregulin-1, membrane-bound isoform (Homo sapiens) (Q02297 whole entry, looked up, the tested form may be a part, canonical isoform): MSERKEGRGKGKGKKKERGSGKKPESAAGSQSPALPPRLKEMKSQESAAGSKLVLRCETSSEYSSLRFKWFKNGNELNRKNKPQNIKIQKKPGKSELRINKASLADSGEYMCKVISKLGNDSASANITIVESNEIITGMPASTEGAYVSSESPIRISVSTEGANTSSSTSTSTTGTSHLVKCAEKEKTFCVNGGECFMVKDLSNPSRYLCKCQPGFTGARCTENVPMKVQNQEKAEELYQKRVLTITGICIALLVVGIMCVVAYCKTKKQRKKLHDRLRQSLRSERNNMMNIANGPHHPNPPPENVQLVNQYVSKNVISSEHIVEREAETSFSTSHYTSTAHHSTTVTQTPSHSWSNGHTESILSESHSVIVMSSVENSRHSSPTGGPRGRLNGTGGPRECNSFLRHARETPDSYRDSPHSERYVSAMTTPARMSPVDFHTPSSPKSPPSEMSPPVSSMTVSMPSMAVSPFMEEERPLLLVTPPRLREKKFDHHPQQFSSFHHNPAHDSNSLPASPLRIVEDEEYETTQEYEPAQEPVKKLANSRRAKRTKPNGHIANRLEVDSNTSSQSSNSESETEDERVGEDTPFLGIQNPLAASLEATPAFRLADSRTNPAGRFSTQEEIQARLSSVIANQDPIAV
Chain of Neurogenic locus notch homolog protein 2 (Homo sapiens) (Q04721 whole entry, looked up, canonical isoform): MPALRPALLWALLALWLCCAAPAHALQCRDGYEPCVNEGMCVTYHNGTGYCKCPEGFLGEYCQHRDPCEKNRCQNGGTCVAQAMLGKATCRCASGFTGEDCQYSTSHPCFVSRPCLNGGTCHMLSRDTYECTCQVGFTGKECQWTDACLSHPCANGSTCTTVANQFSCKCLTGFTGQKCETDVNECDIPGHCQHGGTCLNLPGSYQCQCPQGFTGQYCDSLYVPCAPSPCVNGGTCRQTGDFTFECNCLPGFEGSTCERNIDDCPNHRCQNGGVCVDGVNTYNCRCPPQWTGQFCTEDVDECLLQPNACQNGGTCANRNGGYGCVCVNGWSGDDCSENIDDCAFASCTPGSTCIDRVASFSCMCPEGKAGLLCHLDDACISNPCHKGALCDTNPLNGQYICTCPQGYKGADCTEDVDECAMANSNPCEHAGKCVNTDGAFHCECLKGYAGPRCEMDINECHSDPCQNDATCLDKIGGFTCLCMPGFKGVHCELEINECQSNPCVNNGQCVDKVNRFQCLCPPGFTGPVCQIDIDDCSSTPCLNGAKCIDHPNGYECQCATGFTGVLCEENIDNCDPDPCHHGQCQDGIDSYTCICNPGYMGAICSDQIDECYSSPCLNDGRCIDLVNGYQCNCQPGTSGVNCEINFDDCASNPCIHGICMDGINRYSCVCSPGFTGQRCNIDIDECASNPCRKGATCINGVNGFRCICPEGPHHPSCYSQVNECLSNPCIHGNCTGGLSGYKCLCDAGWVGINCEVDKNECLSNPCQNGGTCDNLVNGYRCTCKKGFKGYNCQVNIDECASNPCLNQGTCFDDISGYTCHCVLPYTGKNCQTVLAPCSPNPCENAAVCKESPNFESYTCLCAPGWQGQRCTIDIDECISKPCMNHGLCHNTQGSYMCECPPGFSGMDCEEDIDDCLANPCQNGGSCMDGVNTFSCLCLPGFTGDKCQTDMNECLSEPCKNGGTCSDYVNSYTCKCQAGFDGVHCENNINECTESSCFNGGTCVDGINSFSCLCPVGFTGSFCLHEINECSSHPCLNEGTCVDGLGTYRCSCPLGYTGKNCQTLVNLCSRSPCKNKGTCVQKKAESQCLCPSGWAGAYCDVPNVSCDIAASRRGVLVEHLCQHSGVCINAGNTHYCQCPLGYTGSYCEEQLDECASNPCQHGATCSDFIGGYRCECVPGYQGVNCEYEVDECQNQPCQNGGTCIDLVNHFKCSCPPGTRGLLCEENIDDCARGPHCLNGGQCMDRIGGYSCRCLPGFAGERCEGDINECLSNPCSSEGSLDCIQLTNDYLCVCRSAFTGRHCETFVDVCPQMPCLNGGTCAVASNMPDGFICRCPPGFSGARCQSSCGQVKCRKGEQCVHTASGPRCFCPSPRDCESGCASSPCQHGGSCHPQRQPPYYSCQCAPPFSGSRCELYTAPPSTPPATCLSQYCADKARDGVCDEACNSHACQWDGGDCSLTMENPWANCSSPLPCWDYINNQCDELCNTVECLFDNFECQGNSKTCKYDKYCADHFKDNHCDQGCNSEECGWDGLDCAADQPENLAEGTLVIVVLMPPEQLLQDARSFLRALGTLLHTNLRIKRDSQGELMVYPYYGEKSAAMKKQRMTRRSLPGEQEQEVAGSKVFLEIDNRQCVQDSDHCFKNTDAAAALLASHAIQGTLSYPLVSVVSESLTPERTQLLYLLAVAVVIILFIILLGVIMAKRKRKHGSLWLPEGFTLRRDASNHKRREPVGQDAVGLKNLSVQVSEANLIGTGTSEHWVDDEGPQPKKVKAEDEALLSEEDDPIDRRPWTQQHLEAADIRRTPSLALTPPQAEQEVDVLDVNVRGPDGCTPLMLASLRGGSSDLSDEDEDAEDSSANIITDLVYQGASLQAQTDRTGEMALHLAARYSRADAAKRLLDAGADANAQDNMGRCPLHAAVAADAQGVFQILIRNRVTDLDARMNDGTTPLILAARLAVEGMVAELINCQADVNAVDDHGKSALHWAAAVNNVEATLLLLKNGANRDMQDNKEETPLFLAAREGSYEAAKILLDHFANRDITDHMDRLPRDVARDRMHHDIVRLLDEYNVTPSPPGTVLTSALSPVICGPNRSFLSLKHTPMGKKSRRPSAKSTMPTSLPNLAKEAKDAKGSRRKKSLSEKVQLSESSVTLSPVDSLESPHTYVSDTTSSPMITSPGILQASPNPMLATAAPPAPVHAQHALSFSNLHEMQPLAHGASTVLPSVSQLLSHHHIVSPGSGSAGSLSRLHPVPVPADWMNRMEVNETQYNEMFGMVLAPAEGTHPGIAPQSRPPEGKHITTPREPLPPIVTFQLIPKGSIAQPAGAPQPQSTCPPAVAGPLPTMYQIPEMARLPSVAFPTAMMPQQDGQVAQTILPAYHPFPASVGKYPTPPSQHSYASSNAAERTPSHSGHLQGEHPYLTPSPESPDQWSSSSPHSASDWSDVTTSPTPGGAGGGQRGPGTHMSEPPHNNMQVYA

SMILES | composite z-score [1] | composite z-score [2] | composite z-score [3] | composite z-score [4] | composite z-score [5] | composite z-score [6] | composite z-score [7] | z-score [8] | composite z-score [9] | composite z-score [10]
COc1ccc([Si](C)(C)[C@H]2[C@H](CCO)O[C@@]3(C(=O)N(Cc4ccccc4)c4ccc(N5C(=O)c6ccccc6Oc6ccccc65)cc43)[C@@H]2C)cc1 | 0.342 | -0.393 | -0.0591 | 0.606 | -0.0653 | 0.777 | 0.79 | -1.55 (inactive) | -0.0173 | -0.169
Cc1ccc(C(C)CC(O)C2C=CC3C(=O)N(c4ccccc4)C(=O)C3N2Nc2ccc(C#N)cc2)o1 (stereo not given) | 0.0794 | -0.28 | 0.0489 | 0.954 | 1.7 | 1.88 | 1.08 | -0.629 (inactive) | 0.998 | -0.283
O=C1N[C@@H](Cc2ccccc2)C(=O)N2[C@@H]1C[C@@H](C(=O)O)[C@H]2c1ccc(O)cc1 | 0.106 | 0.726 | -0.0773 | 0.473 | 0.0865 | 1.77 | 1.37 | 4.65 (inactive) | 0.661 | -0.257
COCC1=C2[C@@H](CCc3ccccc3)OB(O)C[C@@H]2[C@@H]2C(=O)N(C)C(=O)[C@@H]2C1 | -0.136 | 0.0288 | -0.164 | 0.511 | 0.21 | -0.295 | 0.843 | -3.25 (inactive) | -0.0464 | -0.0618
CCCCC(=C=CC[C@H](O)c1ccc(OCCO)cc1)C[C@H](O)c1cc(Cl)cc(Cl)c1O | -0.268 | 0.092 | -0.186 | 0.214 | 0.323 | 1.05 | 0.965 | -2 (inactive) | 0.236 | -0.264
C=CCNC(=O)[C@@H]1[C@H]2C(=O)O[C@H](c3ccccc3)[C@H](c3ccccc3)N2[C@H](c2ccc(O)cc2)[C@@]12C(=O)Nc1ccc(C#CCC(C(=O)OC)C(=O)OC)cc12 | -0.174 | 0.198 | -0.18 | 0.163 | 0.162 | 0.749 | 0.95 | 1.03 (inactive) | 0.249 | 0.0623
CCCCC(=O)N(CCN1CCOCC1)[C@@H]1CC(C(=O)NCCO)=C[C@H](Oc2c(I)cc(CO)cc2OC)[C@H]1O | -0.725 | 0.151 | -0.146 | 0.511 | 0.555 | 0.171 | 0.384 | 0.912 (inactive) | 0.0126 | -0.549
C=CCN1C(=O)[C@]2(O[C@H](CCO)[C@@H]([Si](C)(C)c3ccc(OC)cc3)[C@@H]2C)c2cc(NC(=O)c3ccc(OC)cc3)ccc21 | -0.429 | 0.421 | -0.105 | 0.3 | 0.384 | 0.686 | 1.09 | -3.52 (inactive) | 0.346 | -0.204
C=CC[C@H](OC(=O)Nc1ccc(SC)cc1)c1ccc(OCCO)cc1 | 0.339 | 0.0366 | -0.107 | -0.85 | -1.2 | 0.958 | 1.07 | 8.37 (active) | -0.413 | -0.0994
C[C@]1(C(=O)NCCN2CCOCC2)c2ccccc2C(=O)N(Cc2cc(F)cc(C(F)(F)F)c2)[C@H]1c1ccc(CO)cc1 | 0.0545 | 0.933 | -0.141 | -0.762 | -0.387 | 1.06 | 1.47 | -1.54 (inactive) | 1.16 | -0.0994
C=C[C@@H](C)[C@@H](OC(=O)Nc1ccc(SC)cc1)c1ccc(OCCO)cc1 | 0.004 | 0.81 | 0.0918 | 0.447 | -0.202 | 1.41 | 1.26 | 10.5 (active) | 0.051 | 0.0373
C=C(/C(=C/C[C@H](OC(=O)c1ccncc1)c1ccccc1OCCO)c1cnc2ccccc2c1)C(C)C | -0.145 | 0.763 | -0.0316 | 1.18 | 1.55 | 1.01 | 1.22 | -0.0406 (inactive) | 0.853 | -0.112
COc1cc(NN2C(C(O)C3CCCCC3)C=CC3C(=O)N(C)C(=O)C32)cc(OC)c1OC (stereo not given) | 0.322 | 0.054 | 0.162 | 0.306 | 1.59 | 1.65 | 1.21 | 0.391 (inactive) | 0.479 | 0.0877
C=C(C)[C@@H]1CC=C(C(O)C2C=CC3C(=O)N(c4ccccc4)C(=O)C3N2Nc2ccc(C#N)cc2)CC1 (stereo not given in full) | -0.266 | -0.278 | 0.169 | 0.783 | 1.65 | 1.81 | 1.33 | -1.74 (inactive) | 1.53 | -0.112
O=C1C2C=CC(C(O)c3ccco3)N(Nc3ccccc3)C2C(=O)N1c1ccccc1 (stereo not given) | 0.76 | -0.79 | -0.0767 | -0.216 | -0.331 | 0.944 | 1.08 | 0.64 (inactive) | 0.225 | -0.134
C=C(CCCC)C(=O)CC[C@H](OC(C)=O)c1ccc(OCCO)cc1 | -0.222 | -0.0212 | -0.214 | -0.253 | -0.989 | -0.189 | -0.67 | 0.38 (inactive) | -0.358 | 3.01
O=C(NCC(O)CO)[C@@]1(CCS(=O)(=O)c2ccccc2)COC(c2ccc(OCCCO)cc2)=N1 (stereo not given in full) | 1.05 | 1.85 | 0.0729 | 0.25 | 1.45 | 2.12 | 1.41 | -1.16 (inactive) | 1.1 | -0.214
